Hits are enriched below; roughly 7.8% of the tested compounds scored in any of these assays.
VACV Venus inh: inhibitors of vaccinia virus (Venus reporter) | 330,000 tested, 0.46% active | Potency, µM (titrated, usually from 36.5 µM), inactives show top-dose activity change, negative = inhibition, most hits filed as inhibitors | Vaccinia virus Venus reporter expression, fluorescence; calls by dose curve; tested in A549 cells; note: potency is the fitted concentration of half-maximal effect; nearly all actives have a fitted effect of over 30% in size
Vaccinia mCherry: vaccinia inhibition (mCherry reporter); Vaccinia virus mCherry reporter infection, fluorescence; Potency, µM (top dose mostly 36.5 µM), without a hit: at the top dose activity change, negative = inhibition, usual class: inhibitors; 310,000 tested, 0.63% active; AID 720579; calls by dose curve; tested in A549 cells; note: potency is the fitted concentration of half-maximal effect; nearly all actives have a fitted effect of over 35% in size
Lassa entry inh: inhibitors of Lassa virus binding or cell entry. Lassa virus pseudotype entry inhibition, cell reporter. Potency, µM (doses to about 37.9 µM), without a hit: at the highest dose activity change, negative = inhibition, hits mostly inhibitors. 300,000 tested, 1.2% active. AID 540256; calls by dose curve; tested in HEK293 cells; note: potency is the fitted concentration of half-maximal effect; nearly all actives have a fitted effect of over 50% in size
Marburg entry inh: inhibitors of Marburg virus binding or cell entry; AID 540276; 300,000 tested, 1.8% active; Marburg virus pseudotyped entry inhibition, cell reporter; Potency, µM (series often up to 37.8 µM), inactives show top-dose activity change, negative = inhibition, hits mostly inhibitors; calls by dose curve; tested in HEK293 cells; note: potency is the fitted concentration of half-maximal effect
HCV inh: inhibitors of hepatitis C virus infection; Huh7.5.1 HCVcc-Cre infection, luciferase reporter, 44 h; Potency, µM (series often up to 41.8 µM), without a hit: at the top dose activity change, negative = inhibition, most hits filed as inhibitors; 340,000 tested, 3.4% active; AID 651820; active = well fitted inhibition curve with a large enough effect; inconclusive = small, poorly fitted or top-dose-only effect, or another doubt; inactive = no such curve, though single readings can be large or run the other way; note: potency is the fitted concentration of half-maximal effect
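Cells seeded at 1,000/well and cultured 4 h, then compounds added followed by HCVcc-Cre virus (~0.5 moi). After 44 h further culture, luciferase substrate was added, plates held 15 min at room temperature, and luminescence read for 15 sec.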
HCMV antiviral: inhibitors of human cytomegalovirus; HFF cells, HCMV-luciferase reporter, 72 h; active compounds read low; activity change, negative = inhibition, % at 57.5 µM; 410,000 tested, 4.5% active; in the data active = activity change below about -60%; inconclusive = no clear call, values can overlap the other calls; inactive = above about -39%
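Screen run at 2 compound doses on HFFs infected with reporter HCMV, MOI 1 PFU/cell. Luciferase activity from cell lysates at 72 h post infection gave inhibition relative to buffer-only and Salinomycin wells.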
The depositor's hits bear a star; i = inactive; ? = inconclusive; nt = no result given; + = active, no number; [ ] = dose if it differs, or a comment. % is set by controls: 0 for no effect and ±100 for the full control effect.

SMILES | VACV Venus inh | Vaccinia mCherry | Lassa entry inh | Marburg entry inh | HCV inh | HCMV antiviral
Cc1ccc(-c2nc3cc(N)ccc3o2)cc1 | nt | nt | ? | ? | -20% | 173
Cc1nn(-c2ccccc2)c(C)c1/C=N/n1c(-c2ccncc2)n[nH]c1=S | -2% | -10% | ? | ? | 5% | -74*
COc1ccc(-c2cn[nH]c2-c2ccc(OCc3ccccc3F)cc2O)cc1OC | ? | ? | nt | nt | 11µM* | -61*
Cc1sc2ncnc(N3CCC(C(=O)N(C)CC(=O)Nc4ccc(Cl)c(C(F)(F)F)c4)CC3)c2c1C | ? | 10µM* | 7.1µM* | ? | 8.9µM* | ?
CCC12CN3CCN(CC(C3)/C1=N/NC(N)=O)C2 | -2% | -2% | 18% | 7%[46.1 µM] | 7% | -35
Cc1ccc(-c2csc3ncnc(-n4nnc5ccccc54)c23)cc1C | -12% | -7% | 3% | ? | ? | -32
CC1=C(C(=O)Nc2cccc(C(F)(F)F)c2)C2(CCCCCC2)OC1=O | -22% | -9% | -1%[46.1 µM] | nt | nt | 0
O=C(/C=C/c1ccccc1Cl)c1ccccc(=O)c1O | ? | 10µM* | ? | ? | ? | ?
CC1=CC(O)C(O)C2(C)C1CC1OC(=O)C(O)C3C(C)C(O)C4(O)OCC13C42 (stereo not drawn) | 7.9µM* | ? | ? | ? | 13% | nt
CC(NC(=O)c1cc(F)ccc1F)c1nnc2n1CCN(Cc1cccs1)CC2 (stereo not drawn) | -7% | -17% | nt | nt | nt | nt
c1ccn(-c2ncnc3sc4c(c23)CCCC4)c1 | -25% | nt | -2% | 28% | -11% | ?
COc1ccc(-c2noc(N(C)CC(=O)Nc3cccc(C(F)(F)F)c3)n2)cc1 | ? | nt | -18% | -12% | 11µM* | 36
COc1cccc(-c2c(C(=O)N/N=C(\C)c3cccs3)nnn2-c2nonc2N)c1 | nt | nt | nt | nt | ? | +
COc1ccc(NC(=O)c2[nH]c(C)c(C(C)=O)c2C)cc1S(=O)(=O)Nc1ccc(Br)cc1 | 8% | 1% | ? | ? | 14µM* | 69
COc1ccc(CNCCC(c2ccccc2)c2ccc3c(c2)OCO3)cc1 (stereo not drawn) | ? | ? | ? | ? | 10µM* | -18
C=CCn1c(SCC(=O)NC2CCCC2)nc2c([nH]c3ccccc32)c1=O | -7% | -6% | -13% | 11% | -4% | -90*
Cc1ccc(SCCN2CCC(C(C)(C)C)CCC2=O)cc1 (stereo not drawn) | -21% | -3% | nt | nt | -1% | -6
COc1cccc(CNC(=O)CCc2cn(Cc3ccccc3Cl)c3ccccc23)c1 | -9% | -13% | -3%[46.1 µM] | nt | nt | -22
Cc1noc(/C=C/c2ccccc2F)c1S(=O)(=O)N1CCC(C(=O)NCC(C)c2ccccc2)CC1 (stereo not drawn) | -7%[7.34 µM] | -5%[7.34 µM] | 1%[46.1 µM] | nt | nt | 108
COc1ccc(N2CCN(S(=O)(=O)CCNC(=O)c3c(F)cccc3Cl)CC2)cc1 | -3% | -11% | 0%[46.1 µM] | nt | nt | 10
CC(=O)c1ccc(OCC(=O)c2cc(C)n(-c3ccc4c(c3)OCO4)c2C)cc1 | -15% | -23% | ? | ? | 13µM* | -40
Cc1cccc(Nc2cc(C)nc3ccccc23)c1 | -18% | -20% | ? | ? | ? | ?
Clc1ccc2c(c1)N=C(N1CCNCC1)c1ccccc1N2 | -24% | ? | ? | ? | nt | nt
CCOc1ccc(N(CC(=O)Nc2ccc(F)c(F)c2)S(=O)(=O)c2c(C)noc2C)cc1 | -10% | 19% | 6% | -6% | 0% | -63*
CC(C)CCNC(=O)C(C)N(Cc1ccc(F)cc1)C(=O)c1ccc(CN2CCCCC2)o1 (stereo not drawn) | nt | nt | -9% | -6% | -27% | 1
SMILES | VACV Venus inh | Vaccinia mCherry | Lassa entry inh | Marburg entry inh | HCV inh | HCMV antiviral
CCNc1nc(C#N)nc(N2CCOCC2)n1 | -4% | 26% | nt | nt | nt | nt
CC1CCCC(C)N1CCCNC(=O)c1ccc2c(c1)NC(=O)c1ccccc1S2 (stereo not drawn) | -27% | -15% | -6%[46.1 µM] | ? | ? | -29
O=C1CN=C(c2cccc(Br)c2)c2cc(Br)ccc2N1 | -16% | -3% | ? | 7.9µM* | -28% | -24
Cc1ccc2c(c1)c(=O)c(C(=O)c1ccc3c(c1)OCO3)cn2Cc1cccc(F)c1 | 1% | -5% | -17%[46.1 µM] | ? | nt | 0
COc1ccc(C2CC(=O)c3c(C)nc(N4CCN(C=O)CC4)nc3C2)c(OC)c1 (stereo not drawn) | -1% | -11% | -16%[46.1 µM] | -23%[46.1 µM] | nt | -23
COc1ccccc1CCNc1ncnc2nc[nH]c12 | ? | -26% | nt | nt | nt | nt
Cc1cc(=O)[nH]c(N=N/C(=N/Nc2ccc(O)cc2)c2ccccc2)n1 | -12% | -19%[1.46 µM] | 20µM* | ? | 6% | 68
Cc1ccc(/C=C2/Sc3ccccc3N(CC(=O)NCC3CCCO3)C2=O)cc1 (stereo not drawn) | -9%[7.34 µM] | -18%[7.34 µM] | nt | nt | ? | nt
CCN(CC)CCn1c(=N)n(CCOc2ccccc2)c2ccccc21 | nt | nt | 21µM* | 4.1µM* | 10µM* | ?
Cc1oc(-c2ccc(Cl)cc2)nc1CS(=O)CC(=O)NCCCN1CCN(Cc2ccccc2)CC1 (stereo not drawn) | nt | nt | nt | nt | 1.3µM* | -93*
COc1ccc(NS(=O)(=O)c2cccc(C(=O)NNC(=O)c3ccc(C)o3)c2)cc1 | nt | nt | nt | nt | -6% | -32
COc1cccc(CC2(CO)CCCN(Cc3cc4ccccc4[nH]3)C2)c1 (stereo not drawn) | -23% | ? | ? | 4µM* | -18% | 5
O=C(NCc1ccccc1)C1C(c2ccc3c(c2)OCO3)=Nc2ccccc2N1C(=O)c1ccccc1 (stereo not drawn) | -26% | ? | nt | nt | nt | -21
Cc1ccc(CN(Cc2ccco2)C(=O)COc2ccccc2C)cc1 | 5% | -8% | ? | 10%[46.1 µM] | nt | 0
CCOCC(=O)Nc1nc2ccc(C)cc2s1 | -20% | nt | 11µM* | -18% | -13% | 67
CCOc1ccc(CNC(=O)c2cnc(SC)nc2C)cc1 | 0% | -3% | -4%[46.1 µM] | nt | nt | -19
CC(C)(C)NC(=O)CN1C(=O)NC(c2ccccc2)(c2ccccc2)C1=O | 3% | -9% | 1%[46.1 µM] | 6%[46.1 µM] | -8% | -81*
O=C(C1CCCN(S(=O)(=O)c2cccc3nsnc23)C1)N1CCN(c2ccccn2)CC1 (stereo not drawn) | -22% | i | -54% | ? | ? | -65*

Screening data (PubChem BioAssay)
